KDM5B inh – Primary screen for KDM5B Histone Demethylases FDH-coupled qHTS. KDM5B demethylase, FDH-coupled NADH fluorescence (FDH is formaldehyde dehydrogenase). 220,000 compounds, 2.6% hits. Potency, µM (doses to about 57.7 µM), most hits filed as inhibitors. AID 1347165, 2019; active = well fitted inhibition curve with a large enough effect; note: nearly all actives have a fitted effect of over 70% in size
Target sequence (Q9UGL1 whole entry, looked up): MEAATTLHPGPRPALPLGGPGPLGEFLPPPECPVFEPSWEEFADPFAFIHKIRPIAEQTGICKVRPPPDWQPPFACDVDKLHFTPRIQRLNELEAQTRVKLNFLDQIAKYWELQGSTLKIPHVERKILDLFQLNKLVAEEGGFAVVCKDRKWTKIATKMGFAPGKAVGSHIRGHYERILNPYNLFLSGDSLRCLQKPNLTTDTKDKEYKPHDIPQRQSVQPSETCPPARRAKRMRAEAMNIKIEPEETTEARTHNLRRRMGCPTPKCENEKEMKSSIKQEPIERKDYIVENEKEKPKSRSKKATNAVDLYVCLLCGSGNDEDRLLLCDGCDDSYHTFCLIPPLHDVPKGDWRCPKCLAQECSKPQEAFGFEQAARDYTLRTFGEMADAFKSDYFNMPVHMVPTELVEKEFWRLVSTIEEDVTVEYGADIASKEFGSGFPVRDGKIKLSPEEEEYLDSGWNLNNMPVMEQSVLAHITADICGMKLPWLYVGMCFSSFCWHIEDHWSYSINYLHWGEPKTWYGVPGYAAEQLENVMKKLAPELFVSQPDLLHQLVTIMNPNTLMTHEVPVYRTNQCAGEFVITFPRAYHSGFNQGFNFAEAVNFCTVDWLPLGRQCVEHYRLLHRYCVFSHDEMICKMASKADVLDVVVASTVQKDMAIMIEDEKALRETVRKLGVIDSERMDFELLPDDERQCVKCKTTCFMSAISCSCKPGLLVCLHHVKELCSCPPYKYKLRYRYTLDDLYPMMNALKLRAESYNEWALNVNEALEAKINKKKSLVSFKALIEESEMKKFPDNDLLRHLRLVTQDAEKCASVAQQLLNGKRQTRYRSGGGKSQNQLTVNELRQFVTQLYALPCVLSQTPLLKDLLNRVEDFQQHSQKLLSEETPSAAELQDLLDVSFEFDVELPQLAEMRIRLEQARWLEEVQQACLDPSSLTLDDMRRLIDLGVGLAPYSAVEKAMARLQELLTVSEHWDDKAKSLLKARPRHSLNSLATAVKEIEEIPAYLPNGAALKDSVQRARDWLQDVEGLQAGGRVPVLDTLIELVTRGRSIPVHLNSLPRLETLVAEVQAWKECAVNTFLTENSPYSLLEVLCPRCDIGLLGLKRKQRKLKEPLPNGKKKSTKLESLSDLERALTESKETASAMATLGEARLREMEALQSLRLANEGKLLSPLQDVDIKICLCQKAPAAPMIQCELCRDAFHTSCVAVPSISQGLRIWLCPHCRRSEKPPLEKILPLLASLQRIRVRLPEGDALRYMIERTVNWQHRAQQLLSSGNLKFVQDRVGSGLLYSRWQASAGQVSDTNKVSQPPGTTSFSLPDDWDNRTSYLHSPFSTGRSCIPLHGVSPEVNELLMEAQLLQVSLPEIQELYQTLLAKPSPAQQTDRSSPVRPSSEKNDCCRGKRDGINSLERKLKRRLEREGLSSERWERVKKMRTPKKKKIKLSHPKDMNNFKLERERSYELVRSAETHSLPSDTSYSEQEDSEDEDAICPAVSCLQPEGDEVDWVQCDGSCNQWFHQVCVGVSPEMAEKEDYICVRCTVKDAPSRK
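Measured: NADH fluorescence change, 30 min, RT. System: KDM5BΔAP 200 nM final, H3K4me3 peptide, α-KG, Fe(II), ascorbate, NAD⁺ plus FDH, pH 7.5 HEPES. Compounds: titrated, 10 min pre-incubation with enzyme.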
Large screens that a line does not name were inactive. This is one part of a sample in which hits are shown more often than they occur.

O=c1cc(N2CCOCC2)oc2c(-c3cncnc3)nccc12	KDM5B inh 25µM
Cc1cn2nc(C(=O)NCc3cc(F)cc(F)c3)cc2c(=O)[nH]1	none
COc1ccccc1CC(=O)N1CC[C@@H]2NC(=O)[C@H]3C[C@H](NC(=O)C4CCCC4)CN3C(=O)[C@H]21	none
COc1ccc(Br)c(C(=O)OC(C)C(=O)Nc2c(C)n(C)n(-c3ccccc3)c2=O)c1 (stereo not drawn)	none
O=S(=O)(NCCn1cc(-c2cncnc2)nn1)c1ccc(Cl)cc1	none
O=C(NCCc1noc(-c2ccccc2)n1)C1CCCC1	none
NC(=O)[C@@H]1C[C@H](Oc2cccnc2)CN1S(=O)(=O)c1ccccc1	none
CN(Cc1ccsc1)C(=O)CCc1ccccc1	none
Cc1nc2scc(C)n2c1/C=C/c1cc(C(=O)O)c2ccccc2n1	none
O=S1(=O)CCC(Cc2nc(-c3ccccn3)nn2Cc2ccccc2)C1 (stereo not drawn)	none
COCCCNCc1cc(=O)oc2ccc3ccccc3c12	none
Cc1ccc(OCC(=O)N2[C@@H]3CC[C@H]2CC(NC(=O)c2ccncc2)C3)cc1 (stereo partly drawn)	none
CCCOC(=O)c1ccc(Oc2coc3cc(OC)ccc3c2=O)cc1	none
COc1ccc(C(=O)NC2CCCCNC2=O)cc1OC (stereo not drawn)	none
Cc1noc(-c2cccn3c(CNC(=O)Cc4c[nH]c5ccccc45)nnc23)n1	none
CCOc1cccc(-c2nc(C(=O)NCc3ccc4c(c3)OCO4)cs2)c1	KDM5B inh 25µM
C=CCCC(CN1CCOCC1)Oc1ccc(Cn2ccnc2)cn1 (stereo not drawn)	none
COc1cccc(Nc2cc3c(cn2)NCCN(Cc2ccccc2)C3)c1	KDM5B inh 40µM
NS(=O)(=O)c1ccc(N/N=C2/CCc3ccccc32)c([N+](=O)[O-])c1	none
CCc1ccc2oc(C(=O)N(Cc3ccc(C(C)C)cc3)C3CCS(=O)(=O)C3)cc(=O)c2c1 (stereo not drawn)	none
O=C(NCCc1ccccc1)OCc1ccccc1	none
O=C(OCC1CCCO1)c1ccc(O)cc1 (stereo not drawn)	none
Cc1cn2nc(C(=O)Nc3ccc(F)c(C)c3)cc2c(N2CCSCC2)n1	KDM5B inh 31.6µM
Cc1ncc(CN2CCCC2C(=O)Nc2ccc(-c3cccc(F)c3)cc2)n1C (stereo not drawn)	none
O=C(c1ccc(Cl)c(Cl)c1)N1CCN(Cc2cc(=O)n3ccsc3n2)CC1	none
O=C(NCc1ccc(Cl)cc1)NCC1(c2ccccc2)CC1	none
O=C(O)CS/C(=C/c1ccc2ccccc2c1)c1nc2ccccc2s1	none
O=C(CSc1nc(-c2ccccc2)cc(C(F)(F)F)n1)NC1CCCCC1	none
Cc1nc(CC(=O)Nc2ccc(C)c(C)c2)cs1	none
CC(=O)NC12CC3CC(C1)CC(C(=O)NCc1ccc(C(=O)N4CCCCC4)cc1)(C3)C2	none
CC(C)Oc1cccc(Cn2cnc3c2c(=O)n(C)c(=O)n3C)c1	none
O=C(Nc1cnc(-c2cccc(Cl)c2)nc1)c1cc(F)cc(F)c1	KDM5B inh 25µM
O=C(c1nc(-c2ccc(Cl)cc2)c2cnccn12)N1CCOCC1	KDM5B inh 32µM
Cc1noc(C)c1C(C(=O)O)N(C)Cc1nc(-c2ccccn2)no1 (stereo not drawn)	none
COc1ccc(/C=C(\C#N)c2nc3cc(C)c(C)cc3[nH]2)cc1Br	none
O=C(COc1ccccc1)N1C[C@@H](CO)[C@H](c2ccccn2)C1	none
COc1ccccc1C(=O)NCc1nnc2cc(-c3nc(C(C)C)no3)ccn12	KDM5B inh 22µM
COCCN1CC(Cc2cccc(-c3nnc(C)s3)c2)CC1=O (stereo not drawn)	none
COc1ccc(NC(=O)c2c(NC(=O)CCC(=O)O)sc3c2CCC(C(C)(C)C)C3)cc1 (stereo not drawn)	none
COCCN1CC(C(=O)N2CCC(O)(c3ccc(F)cc3)CC2)CCC1=O (stereo not drawn)	none
O=C(NCCCc1ccccc1)c1cccc2cccnc12	none
CC(C)(C)CC(=O)Nc1nc2c(s1)C[C@@H]1[C@](C)(CO)[C@H](O)CC[C@@]1(C)[C@@H]2CC(=O)NCc1ccccc1	none
O=C([C@@H]1C[C@H](Oc2cccnc2)CN1S(=O)(=O)Cc1ccccc1F)N1CCOCC1	none
COc1ccc(CNC(=O)Nc2ccccc2)cc1	none
COc1ccc(CCNC(=O)COc2ccc3ccc(=O)oc3c2)cc1	none
Fc1ccc(-c2cn3c4ccccc4n(CCN4CCOCC4)c3n2)cc1	none
COC[C@@H]1CCCN1Cc1cc2ccc(C)cc2nc1-c1ccc(OC)cc1	KDM5B inh 22.4µM
Cn1ccnc1CN1C(=O)CO[C@H](c2ccc(NC(=O)CC(C)(C)C)cc2)[C@H]1CO	none
CC(NC(=O)c1cccc2ccccc12)C1CC2CCC1C2 (stereo not drawn)	none
O=C(COc1ccccc1)N1C[C@@H]2C[C@H](C1)c1ccc(-c3cccc(C(F)(F)F)c3)c(=O)n1C2	KDM5B inh 22µM
Cc1nnc(-c2cc(-c3ccc(CO)cc3)ccn2)n1CCc1ccccc1	none
Cc1cn2nc(C(=O)Nc3ccccc3C)cc2c(N(C)Cc2ccccc2)n1	none
CCCn1c(C)c(CC(=O)N(C)Cc2cccnc2)c2c1CC(C)(C)CC2=O	none
COc1nc2cc(C)ccc2cc1-c1noc(-c2cccs2)n1	none
O=C(c1cccc(C(F)(F)F)c1)N1CCC(n2cnnc2C2CC2)CC1	none
Cn1cnnc1CC1CCCN(C(=O)NC2CCCC2)C1 (stereo not drawn)	none
Cc1noc(-c2cn(C3CCN(C(=O)c4ccc(F)c(Cl)c4)CC3)nn2)n1	none
COc1ccc(-c2nn(-c3ccccc3)cc2CN2CCN3CCCC3C2)c(F)c1 (stereo not drawn)	none
NC1CCc2nn(CC(=O)NCCOc3ccccc3)c(=O)n2CC1 (stereo not drawn)	none
CC(=O)Nc1ccc(SC(C)C(=O)c2ccc3c(c2)NC(=O)CO3)cc1 (stereo not drawn)	none
O=C(NCc1cccs1)c1nc(-c2ccccc2)c2ccccn12	KDM5B inh 11µM
CN(C)S(=O)(=O)c1ccc(-c2nc(C#N)c(N3CCCC3)o2)cc1	none
CC(C)C[C@H](CO)NC(=O)C[C@@H]1c2nc(NC(=O)c3c(F)cccc3F)sc2C[C@@H]2[C@](C)(CO)[C@H](O)CC[C@]21C	none
CC(C)Cc1cc(C[C@@H]2C[C@H](NC(=O)C3CCC3)C2(C)C)no1	none
CCn1c(COc2cc(C)c(Cl)c(C)c2)n[nH]c1=S	none
COCCNC(=O)C1(C)CN(Cc2ccccc2)Cc2ccc(Nc3ccccc3)nc21 (stereo not drawn)	KDM5B inh 31.6µM
Cc1ccc(-c2noc(CN(C)C(=O)COc3ccc(Cl)cc3Cl)n2)cc1	none
OCCc1cnc2c(-c3nc(-c4cccnn4)no3)cnn2c1	KDM5B inh 25.1µM
CN(Cc1ccc(F)cc1F)S(=O)(=O)c1cccc2nsnc12	none
COc1ccccc1-c1nc2nccc(-c3cc4ccccc4o3)n2n1	KDM5B inh 25µM
CN(C)c1ccc(-c2nnnn2[C@H]2CO[C@H]3[C@@H]2OC[C@H]3O)cc1	none
Cc1cccc(CN2C[C@@H](F)[C@@H](OCc3nc4ccccc4n3C)C2)n1	none
COc1ccc2cc(C(=O)N3CC4CC(C3)[C@H]3CCCC(=O)N3C4)[nH]c2c1 (stereo partly drawn)	none
CCOc1cc(C#N)c(NC(=O)c2ccc(F)cc2)cc1OCC	none
CC(=O)Nc1ccc(C(=O)N2C3CCC2CN(Cc2cccnc2)C3)cc1	none
Cc1nn(C)c(C)c1-c1ccnc(NCC2CC(=O)N(C3CCCC3)C2)n1 (stereo not drawn)	KDM5B inh 25µM
CC(C)Oc1cccc(C(C)NC(=O)c2ccccc2Cl)c1 (stereo not drawn)	none
CC(C)C(=O)N1CCC(C(=O)NCC2(c3ccccc3)CC2)CC1	none
COCCSc1ccc2c(c1)OCCCO2	none
COc1cncc(-c2cc(C(=O)NCc3cccnc3)c3c(c2)N(C)CCO3)c1	none
CN(C)[C@H]1CN(C(=O)c2cccc(NCc3ccc(F)cc3)c2)C[C@@H]1O	none
CN(c1cc(=O)c2ccnc(-c3cccc(CO)c3)c2o1)C1CCOCC1	KDM5B inh 39.8µM

Source: PubChem (National Center for Advancing Translational Sciences (NCATS))
